Results as given in ChEMBL document CHEMBL3988442, “University of Dundee, Small-Polar-MMV Screening Library” (2021).
For some assays here: Potency and affinity values are given separately.

What was measured:
Design in all cases: scale not given: direction of the effect not stated beside the values
[1] = biological target: Protein translocase subunit SecA (Escherichia coli (strain K12)) (UniProt P10408); assay: Assay to Identify E. coli SecA ATPase Inhibitors; type: functional; settings: 30 µM
[2] = biological target: T1, Ubiquitin-activating enzyme e1, putative (Leishmania donovani (strain BPK282A1)) (UniProt E9BSI1); assay: Leishmania donovani Ubiquitin Activating Enzyme (LdE1); type: functional; settings: 30 µM
T1 sequence (whole entry): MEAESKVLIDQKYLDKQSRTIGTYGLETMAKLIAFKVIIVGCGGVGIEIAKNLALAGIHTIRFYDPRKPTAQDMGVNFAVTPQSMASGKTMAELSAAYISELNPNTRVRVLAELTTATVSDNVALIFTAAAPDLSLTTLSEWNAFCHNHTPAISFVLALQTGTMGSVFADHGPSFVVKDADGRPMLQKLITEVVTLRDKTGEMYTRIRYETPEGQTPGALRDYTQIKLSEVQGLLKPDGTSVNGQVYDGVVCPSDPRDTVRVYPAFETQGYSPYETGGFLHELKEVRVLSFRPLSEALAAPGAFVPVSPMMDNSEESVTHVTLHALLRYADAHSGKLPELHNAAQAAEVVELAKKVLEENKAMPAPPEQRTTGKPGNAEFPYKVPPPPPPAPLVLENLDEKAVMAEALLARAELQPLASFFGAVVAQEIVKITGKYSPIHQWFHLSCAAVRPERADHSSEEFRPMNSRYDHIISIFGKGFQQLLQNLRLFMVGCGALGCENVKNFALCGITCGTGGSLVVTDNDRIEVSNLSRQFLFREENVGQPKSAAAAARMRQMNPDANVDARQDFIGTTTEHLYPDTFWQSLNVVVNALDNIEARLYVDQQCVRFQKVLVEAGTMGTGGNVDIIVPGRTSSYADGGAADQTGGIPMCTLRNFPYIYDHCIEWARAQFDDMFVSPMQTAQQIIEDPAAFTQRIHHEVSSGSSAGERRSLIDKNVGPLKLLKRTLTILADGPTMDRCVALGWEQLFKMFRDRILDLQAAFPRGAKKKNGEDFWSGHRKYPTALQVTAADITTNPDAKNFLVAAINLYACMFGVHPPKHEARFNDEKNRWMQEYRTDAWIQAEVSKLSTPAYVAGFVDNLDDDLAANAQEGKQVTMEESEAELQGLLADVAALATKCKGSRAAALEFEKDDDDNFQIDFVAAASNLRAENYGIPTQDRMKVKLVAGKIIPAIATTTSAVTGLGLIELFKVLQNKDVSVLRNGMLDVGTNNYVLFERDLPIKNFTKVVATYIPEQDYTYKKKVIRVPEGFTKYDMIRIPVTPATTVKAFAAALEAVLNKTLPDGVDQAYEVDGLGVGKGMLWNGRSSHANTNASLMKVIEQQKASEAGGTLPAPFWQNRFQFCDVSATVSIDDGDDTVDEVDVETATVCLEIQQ

[3] = biological target: AMP-activated protein kinase, AMPK (Homo sapiens) (UniProt P54646+O43741+P54619+Q9UGJ0+Q9Y478+Q13131+Q9UGI9); assay: AMP-dependent Kinase enzyme assay. An in vitro enzyme assay that detects ADP turnover that is directly proportional to AMPK activity. This uses naive AMPK that is activated during the assay with MK-8722; type: functional; settings: 30 µM
[4] = biological target: Sialic acid-binding Ig-like lectin 9 (Homo sapiens) (UniProt Q9Y336); assay: Hs-Siglec9 ALPHAscreen SOP 20170721; settings: 10 µM
Trypanosoma cruzi = assay: Trypanosoma cruzi phosphomannomutase and mannose-1-phosphate guanylyltransferase assay; type: functional; settings: 10 µM
[5] = biological target: T2, Arginase-2, mitochondrial (Homo sapiens) (UniProt P78540); assay: in vitro enzyme assay to detect the production of urea directly proportional to the activity of Arginase II; type: functional; settings: 33.3 µM; further: in the data most compounds retested in dose-response had high values
T2 sequence (whole entry): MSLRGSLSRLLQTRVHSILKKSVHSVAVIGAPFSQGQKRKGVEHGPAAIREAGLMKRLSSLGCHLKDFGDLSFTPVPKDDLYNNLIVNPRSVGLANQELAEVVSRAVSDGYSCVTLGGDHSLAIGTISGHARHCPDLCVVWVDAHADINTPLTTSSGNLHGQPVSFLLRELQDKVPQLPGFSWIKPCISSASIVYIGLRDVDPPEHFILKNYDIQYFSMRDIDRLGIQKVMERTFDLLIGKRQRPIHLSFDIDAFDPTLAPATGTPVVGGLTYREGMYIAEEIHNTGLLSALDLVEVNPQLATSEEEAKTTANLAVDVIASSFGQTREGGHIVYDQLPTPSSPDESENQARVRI

[6] = biological target: T3, Proteasome subunit beta (Trypanosoma cruzi) (UniProt O96673); assay: Trypanosoma cruzi proteasome chymotrypsin-like activity (TcProtChymo) assay.; further: in the data most compounds retested in dose-response had high values; type: functional; settings: 9.37 µM
T3 sequence (whole entry): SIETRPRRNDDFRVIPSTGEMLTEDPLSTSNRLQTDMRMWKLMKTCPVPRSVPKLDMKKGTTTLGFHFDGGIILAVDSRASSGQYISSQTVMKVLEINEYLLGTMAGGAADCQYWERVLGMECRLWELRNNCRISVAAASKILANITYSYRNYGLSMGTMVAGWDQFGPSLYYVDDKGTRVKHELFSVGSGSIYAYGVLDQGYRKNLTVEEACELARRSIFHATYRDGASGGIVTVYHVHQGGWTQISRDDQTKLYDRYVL

Homo sapiens = species on record: Homo sapiens; assay: To identify inhibition of the IFN signalling (Jak-Stat) pathway via expression of an eGFP reporter gene under the control of an IFN-stimulated response element (ISRE) containing MxA promoter.; type: functional; settings: 30 µM
[7] = biological target: T4, Tyrosyl-tRNA synthetase, putative (Trypanosoma cruzi (strain CL Brener)) (UniProt Q4DSP6); assay: Trypanosoma cruzi tyrosyl tRNA synthetase (TcYRS) _High Tyrosine SOP; type: functional; settings: 30 µM; further: in the data most compounds retested in dose-response had high values
T4 sequence (whole entry): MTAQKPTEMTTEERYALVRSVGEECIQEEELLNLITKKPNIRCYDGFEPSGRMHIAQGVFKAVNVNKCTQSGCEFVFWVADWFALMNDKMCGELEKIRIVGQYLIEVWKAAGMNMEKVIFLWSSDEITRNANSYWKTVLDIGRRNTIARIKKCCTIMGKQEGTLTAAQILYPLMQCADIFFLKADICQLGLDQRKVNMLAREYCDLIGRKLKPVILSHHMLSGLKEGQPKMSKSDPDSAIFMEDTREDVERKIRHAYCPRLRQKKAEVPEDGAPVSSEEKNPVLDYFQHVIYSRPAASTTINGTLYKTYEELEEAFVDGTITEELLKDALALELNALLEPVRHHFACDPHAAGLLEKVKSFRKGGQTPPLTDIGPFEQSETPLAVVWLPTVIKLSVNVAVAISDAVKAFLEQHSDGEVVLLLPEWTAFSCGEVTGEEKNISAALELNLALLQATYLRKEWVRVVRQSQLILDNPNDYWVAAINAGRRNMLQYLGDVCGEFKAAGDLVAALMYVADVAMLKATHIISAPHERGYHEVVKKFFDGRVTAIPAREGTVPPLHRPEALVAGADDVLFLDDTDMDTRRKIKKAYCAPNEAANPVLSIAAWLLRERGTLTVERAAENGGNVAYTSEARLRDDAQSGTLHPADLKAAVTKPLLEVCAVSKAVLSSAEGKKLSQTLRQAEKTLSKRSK

[8] = biological target: T4, Tyrosyl-tRNA synthetase, putative (Trypanosoma cruzi (strain CL Brener)); assay: Trypanosoma cruzi tyrosyl tRNA synthetase (TcYRS) SOP; type: functional; settings: 30 µM
[9] = biological target: Chromo domain-containing protein 1 (Saccharomyces cerevisiae (strain ATCC 204508 / S288c) (Baker's yeast)) (UniProt P32657); assay: ScCHD-1 Enzyme Inhibition Assay; type: functional; settings: 30 µM; further: in the data most compounds retested in dose-response had high values
Sequence of Chromo domain-containing protein 1 (Saccharomyces cerevisiae (strain ATCC 204508 / S288c) (Baker's yeast)) (P32657 whole entry, the tested form may be a part): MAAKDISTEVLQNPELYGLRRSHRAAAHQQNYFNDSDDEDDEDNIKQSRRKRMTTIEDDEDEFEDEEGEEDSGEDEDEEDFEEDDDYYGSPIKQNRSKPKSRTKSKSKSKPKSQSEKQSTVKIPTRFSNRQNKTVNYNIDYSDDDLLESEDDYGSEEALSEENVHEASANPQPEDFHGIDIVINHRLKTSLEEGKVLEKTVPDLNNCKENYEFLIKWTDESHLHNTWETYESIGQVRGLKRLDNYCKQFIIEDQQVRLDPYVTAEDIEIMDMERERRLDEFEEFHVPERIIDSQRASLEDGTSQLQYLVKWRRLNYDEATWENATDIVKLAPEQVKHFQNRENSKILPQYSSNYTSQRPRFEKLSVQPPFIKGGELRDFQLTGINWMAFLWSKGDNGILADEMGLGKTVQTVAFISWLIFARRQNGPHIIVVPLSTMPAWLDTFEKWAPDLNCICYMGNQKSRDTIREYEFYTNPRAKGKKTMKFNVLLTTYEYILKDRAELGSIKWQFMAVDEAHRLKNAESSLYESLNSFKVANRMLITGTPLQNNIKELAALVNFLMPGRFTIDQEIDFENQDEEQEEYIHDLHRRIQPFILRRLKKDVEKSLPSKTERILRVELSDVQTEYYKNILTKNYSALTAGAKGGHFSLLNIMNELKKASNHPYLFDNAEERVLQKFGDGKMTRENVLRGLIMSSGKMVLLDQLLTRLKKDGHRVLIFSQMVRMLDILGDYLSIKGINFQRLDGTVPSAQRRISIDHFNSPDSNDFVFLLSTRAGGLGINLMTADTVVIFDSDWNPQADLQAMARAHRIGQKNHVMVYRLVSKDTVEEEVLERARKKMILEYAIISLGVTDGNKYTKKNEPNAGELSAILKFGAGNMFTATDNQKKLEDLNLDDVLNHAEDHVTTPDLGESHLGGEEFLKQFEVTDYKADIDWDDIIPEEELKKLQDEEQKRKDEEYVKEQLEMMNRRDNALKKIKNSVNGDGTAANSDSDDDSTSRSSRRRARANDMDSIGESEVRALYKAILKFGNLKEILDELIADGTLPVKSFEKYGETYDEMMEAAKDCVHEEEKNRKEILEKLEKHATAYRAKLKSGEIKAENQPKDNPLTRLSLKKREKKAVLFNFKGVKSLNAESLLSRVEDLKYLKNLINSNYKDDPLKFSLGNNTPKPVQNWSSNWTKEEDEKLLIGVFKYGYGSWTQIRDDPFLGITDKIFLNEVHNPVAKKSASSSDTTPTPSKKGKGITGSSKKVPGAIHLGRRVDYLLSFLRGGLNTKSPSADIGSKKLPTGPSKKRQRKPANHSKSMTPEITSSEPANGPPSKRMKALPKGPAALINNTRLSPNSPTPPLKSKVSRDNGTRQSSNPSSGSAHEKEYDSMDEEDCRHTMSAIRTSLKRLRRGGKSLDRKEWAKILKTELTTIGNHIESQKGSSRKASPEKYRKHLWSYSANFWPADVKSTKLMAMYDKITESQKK

Sequence of Protein translocase subunit SecA (Escherichia coli (strain K12)) (P10408 whole entry): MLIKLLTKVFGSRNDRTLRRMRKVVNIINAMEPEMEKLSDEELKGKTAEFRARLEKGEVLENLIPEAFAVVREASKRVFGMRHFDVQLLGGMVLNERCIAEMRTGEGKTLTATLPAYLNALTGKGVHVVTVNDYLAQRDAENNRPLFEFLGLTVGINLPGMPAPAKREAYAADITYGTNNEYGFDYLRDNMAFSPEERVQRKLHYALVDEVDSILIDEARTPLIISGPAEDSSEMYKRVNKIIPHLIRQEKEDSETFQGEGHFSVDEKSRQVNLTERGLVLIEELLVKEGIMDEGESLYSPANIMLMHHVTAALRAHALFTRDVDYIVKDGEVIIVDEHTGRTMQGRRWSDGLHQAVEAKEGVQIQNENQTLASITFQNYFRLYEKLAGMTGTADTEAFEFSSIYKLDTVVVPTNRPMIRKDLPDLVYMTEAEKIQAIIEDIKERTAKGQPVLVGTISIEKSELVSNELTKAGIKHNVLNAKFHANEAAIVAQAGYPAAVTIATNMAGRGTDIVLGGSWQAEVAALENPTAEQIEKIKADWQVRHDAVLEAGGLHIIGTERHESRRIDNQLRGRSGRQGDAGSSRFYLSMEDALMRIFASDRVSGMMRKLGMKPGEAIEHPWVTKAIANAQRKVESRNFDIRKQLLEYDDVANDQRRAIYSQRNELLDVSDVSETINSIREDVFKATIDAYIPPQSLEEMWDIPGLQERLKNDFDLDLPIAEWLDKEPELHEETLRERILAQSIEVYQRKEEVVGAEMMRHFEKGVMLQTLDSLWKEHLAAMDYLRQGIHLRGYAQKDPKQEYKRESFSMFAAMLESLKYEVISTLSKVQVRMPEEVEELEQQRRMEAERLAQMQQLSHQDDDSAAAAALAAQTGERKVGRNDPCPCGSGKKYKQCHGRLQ
Sequence of Sialic acid-binding Ig-like lectin 9 (Homo sapiens) (Q9Y336 whole entry): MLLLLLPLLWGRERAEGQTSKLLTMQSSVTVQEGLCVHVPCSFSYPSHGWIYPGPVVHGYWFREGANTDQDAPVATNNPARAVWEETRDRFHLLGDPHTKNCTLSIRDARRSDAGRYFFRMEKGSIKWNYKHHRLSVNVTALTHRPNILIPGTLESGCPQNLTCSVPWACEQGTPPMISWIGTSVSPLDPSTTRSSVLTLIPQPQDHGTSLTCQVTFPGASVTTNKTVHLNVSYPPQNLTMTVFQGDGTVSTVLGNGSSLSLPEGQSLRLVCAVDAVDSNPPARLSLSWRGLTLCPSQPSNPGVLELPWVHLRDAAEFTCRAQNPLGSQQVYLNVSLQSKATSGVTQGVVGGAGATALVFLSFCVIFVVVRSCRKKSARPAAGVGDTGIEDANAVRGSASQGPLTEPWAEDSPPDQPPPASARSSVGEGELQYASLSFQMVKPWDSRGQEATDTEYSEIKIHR

| SMILES | Percent Effect [1] | Percent Effect [2] | Percent Effect [3] | Percent Effect [4] | Percent Effect (Trypanosoma cruzi) | Percent Effect [5] | Percent Effect [6] | Percent Effect (Homo sapiens) | Percent Effect [7] | Percent Effect [8] | Percent Effect [9] |
| --- | --- | --- | --- | --- | --- | --- | --- | --- | --- | --- | --- |
| CC1CCN(S(=O)(=O)NCCCn2cncn2)CC1 | -3.76% | 6.33% | 3.29% | 1.98% | 1.33% | 5.38% | 5.49% | 23.8% | 5.21% | 12.7% | -7.93% |
| CCOc1ccc(C#N)cc1NCC(=O)Nc1cc(F)ccc1F | -4.77% | -12.7% | -7.04% | -0.166% | 4.63% | -29.7% | 3.19% | -7.08% | 7.39% | 24.1% | 18.3% |
| Cc1cnn(CC2CCCN2Cc2cc(=O)n3ccccc3n2)c1 (configuration not stated) | -4.27% | -2.7% | -0.318% | -1.03% | 2.05% | 2.73% | 16.7% | -16.2% | 7.53% | 8.64% | -4.06% |
| CCOC(=O)c1sc2ccsc2c1CNC(=O)CC | -4.75% | 16.2% | -8.58% | 18.5% | 7.15% | -0.185% | 1.44% | 19% | 4.95% | 13.4% | 38.4% |
| CC(C)c1nc2n(n1)CC(NCc1nc(-c3cccnc3)no1)CC2 (configuration not stated) | -3.79% | 2.6% | -1.93% | -12.6% | 5.78% | -2.74% | 11.1% | -3.81% | 3.81% | 11.8% | -23.3% |
| CCC1=N[C@@]2(CC[C@@H]3CN(S(=O)(=O)N(C)C)C[C@@H]32)C(=O)N1CC(C)C | -1.28% | 10.4% | -3.92% | 6.82% | -2.07% | 3.23% | -0.696% | -7.21% | 5.29% | 11.5% | -6.8% |
| CN(C(=O)c1ccccc1Cl)C1CCN(c2ccccn2)CC1 | -6.46% | 23.4% | -2.17% | -1.36% | 6.95% | -2.32% | 12.7% | 9.9% | 7.62% | 23.5% | -2.92% |
| CCNC(c1cccnc1)c1ccc(F)c(F)c1 (configuration not stated) | -1.6% | -1.27% | 6.62% | 2.25% | -0.923% | 4.09% | 5.66% | 5.14% | 1.04% | -5.06% | -14.2% |
| CC1CCN(C(=O)c2ccn(COc3ccc(F)cc3)n2)CC1 | -1.66% | 5.2% | -0.0433% | 10.1% | 2.26% | -5.52% | 25% | -6.17% | 6.45% | 16.1% | -3.54% |
| Cc1ccc(-n2nnc(C(=O)Nc3cc(C)nn3C)c2C2CC2)cc1 | -8.29% | 5.41% | 1.63% | -1.73% | -3.99% | 1.66% | 8.98% | 33.1% | 3.96% | 1.22% | 1% |
| Cc1ccc(NC(=O)NC(C)C(=O)N2CCS(=O)(=O)CC2)cc1 (configuration not stated) | -3.85% | 5.41% | 2.74% | 5.55% | -1.74% | -11.9% | 12.4% | 11.4% | -0.529% | 12.2% | -2.08% |
| CC(NC(=O)NCCCO)c1ccc2c(c1)OCCO2 (configuration not stated) | -1.5% | 16.2% | 0.694% | -1.77% | 1.76% | 3.51% | 14.2% | 2.1% | 4.95% | 28.1% | -6.78% |
| O=C(NCC1CCS(=O)(=O)C1)c1sccc1-c1ccc(F)cc1 (configuration not stated) | -4.74% | -54% | -1.29% | 24.1% | 8.5% | 4.71% | 13.3% | 4.09% | 4.3% | 18.5% | 0.115% |
| COc1cc(CN(C)C(=O)NCCC2CCCO2)ccc1SC (configuration not stated) | -3% | 8.11% | -5.1% | 2.6% | 0.781% | 0.833% | 10.1% | -25.6% | -13.9% | 3.66% | -5.8% |
| O=C([C@@H]1CC[C@@H]2[C@@H](CCN2Cc2ccoc2)O1)N1CCCC1 | -5.35% | 13.5% | -5.44% | 27.1% | 0.684% | 4.71% | 17.9% | -10.1% | 7.53% | 13.6% | -3.6% |
| O=C1OCCN1CCOc1nc(-c2ccccc2Cl)no1 | -6.78% | 16.4% | -3.77% | 15.8% | 4.7% | 8.64% | 12.1% | 7.15% | 5.38% | 12.5% | -6.2% |
| O=C(CCNC(=O)C1CCCC1)NCc1cccnc1-n1cncn1 | -4.32% | 15.8% | -2.4% | 3.19% | -1.21% | -2.88% | 9.56% | -0.451% | 14.3% | 25.9% | -0.359% |
| COc1cccc(COCC(=O)N2CCC(CC(N)=O)CC2)c1 | -3.54% | 7.89% | -1.04% | -0.0672% | -6.77% | 5.75% | 0.334% | 23.7% | 5.39% | 12.2% | -3.41% |
| Cc1nc(C)n(C2CCCN(C(=O)c3ccc(N(C)C)nn3)C2)n1 (configuration not stated) | -1.66% | -5.2% | 4.94% | -6.86% | 7.35% | -0.632% | 6.06% | -42.5% | 2.86% | 0% | -16.9% |
| Cn1cc(-c2nc(CN3CCN(CCO)CC3)cs2)cn1 | 0.128% | 15.8% | 4.54% | -2.39% | -0.376% | -1.53% | 21.9% | 17% | 9.31% | 19.5% | -10.9% |
| O=C(NCc1csc(Br)c1)c1ccncc1 | -2.58% | 19% | 5.52% | 2.28% | 0.103% | 2.8% | 11.3% | 21.8% | -1.04% | 15.2% | -29.5% |
| Cn1nc(CNC(=O)C2CC2)cc1C1CC1 | -5.14% | 18.2% | 3.71% | 7.61% | 2.27% | -4.52% | 4% | 6.02% | 0% | 11.5% | -7.39% |
